Experiment [1] is described as follows: Validation screen for inhibitors of Lassa infection (AID 463096).
Experiment [2] is described as follows: Inducers of the Endoplasmic Reticulum Stress Response (ERSR) in human glioma: Validation (AID 504836; active means well fitted curve in the direction sought with a large enough effect; an effect the other way counts as inactive or inconclusive). Put shortly: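 Stably transfected U87-MG glioma cells carrying a GRP78-based luciferase sensor; 16 h compound incubation. Luminescence end-point read 10 min after Bright-Glo addition at room temperature.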
Experiment [3] in a line: qHTS for Inhibitors of the Functional Ribonucleoprotein Complex (vRNP) of Lassa (LASV) Arenavirus: LASV Primary Screen - GLuc reporter signal (AID 1347082; calls by dose curve; tested in HEK293 reporter line; further: series mostly up to about 57 µM; nearly all actives have a fitted effect of over 60% in size).
Experiment [4] in a line: qHTS for Inhibitors of the Functional Ribonucleoprotein Complex (vRNP) of Lassa (LASV) Arenavirus: Viability assay - alamar blue signal for LASV Primary Screen (AID 1347083; calls by dose curve; tested in HEK293 reporter line; further: series mostly up to about 57 µM; nearly all actives have a fitted effect of over 80% in size). In general terms: In qHTS, concentration-response curves come from the screen itself.
Experiment [5] in a line: qHTS for Inhibitors of the Functional Ribonucleoprotein Complex (vRNP) of Lymphocytic Choriomeningitis Arenaviruses (LCMV): Viability assay - alamar blue signal for LCMV Primary Screen (AID 1347085; calls by dose curve; tested in HEK293 reporter line; further: series mostly up to about 57 µM; nearly all actives have a fitted effect of over 80% in size).
Experiment [6] deals with Nucleoprotein (Lymphocytic choriomeningitis virus (strain Armstrong)) (UniProt P09992). Put plainly: qHTS for Inhibitors of the Functional Ribonucleoprotein Complex (vRNP) of Lymphocytic Choriomeningitis Arenaviruses (LCMV): LCMV Primary Screen - GLuc reporter signal (AID 1347086). Further: series mostly up to about 57 µM; nearly all actives have a fitted effect of over 70% in size.
Sequence of Nucleoprotein (Lymphocytic choriomeningitis virus (strain Armstrong)) (P09992 whole entry, looked up): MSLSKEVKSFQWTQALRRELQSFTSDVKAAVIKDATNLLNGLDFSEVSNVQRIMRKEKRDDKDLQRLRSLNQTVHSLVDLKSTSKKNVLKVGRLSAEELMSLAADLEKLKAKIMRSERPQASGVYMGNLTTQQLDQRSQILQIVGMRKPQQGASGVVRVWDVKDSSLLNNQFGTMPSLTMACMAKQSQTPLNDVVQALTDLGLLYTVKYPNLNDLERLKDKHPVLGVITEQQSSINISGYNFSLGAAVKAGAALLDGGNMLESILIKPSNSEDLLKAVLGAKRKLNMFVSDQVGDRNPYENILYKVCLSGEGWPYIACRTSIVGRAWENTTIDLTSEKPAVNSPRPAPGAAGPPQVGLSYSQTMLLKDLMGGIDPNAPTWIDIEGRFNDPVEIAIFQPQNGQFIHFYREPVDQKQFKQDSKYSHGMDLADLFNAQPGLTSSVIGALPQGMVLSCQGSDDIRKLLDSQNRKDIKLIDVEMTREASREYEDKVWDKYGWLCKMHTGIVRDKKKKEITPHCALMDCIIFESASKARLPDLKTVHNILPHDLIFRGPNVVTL
In experiment [7] the target is Cytochrome P450 3A4 (Homo sapiens) (UniProt P08684). Put plainly: qHTS Assay for Inhibitors and Substrates of Cytochrome P450 3A4 (AID 884; active means well fitted curve in the direction sought with a large enough effect; an effect the other way counts as inactive or inconclusive; further: potency means the concentration at half of the fitted maximal effect; nearly all actives have a fitted effect of over 50% in size). The gist of the method: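 20 nM human CYP3A4 with 25 uM Luciferin-PPXE (at KM) in 200 mM KPO4, preincubated 10 min with compound; NADPH regeneration started a 60 min RT reaction. Luciferin detected by luminescence, normalized to 57 uM ketoconazole as full inhibition.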
Sequence of Cytochrome P450 3A4 (Homo sapiens) (P08684 whole entry, looked up): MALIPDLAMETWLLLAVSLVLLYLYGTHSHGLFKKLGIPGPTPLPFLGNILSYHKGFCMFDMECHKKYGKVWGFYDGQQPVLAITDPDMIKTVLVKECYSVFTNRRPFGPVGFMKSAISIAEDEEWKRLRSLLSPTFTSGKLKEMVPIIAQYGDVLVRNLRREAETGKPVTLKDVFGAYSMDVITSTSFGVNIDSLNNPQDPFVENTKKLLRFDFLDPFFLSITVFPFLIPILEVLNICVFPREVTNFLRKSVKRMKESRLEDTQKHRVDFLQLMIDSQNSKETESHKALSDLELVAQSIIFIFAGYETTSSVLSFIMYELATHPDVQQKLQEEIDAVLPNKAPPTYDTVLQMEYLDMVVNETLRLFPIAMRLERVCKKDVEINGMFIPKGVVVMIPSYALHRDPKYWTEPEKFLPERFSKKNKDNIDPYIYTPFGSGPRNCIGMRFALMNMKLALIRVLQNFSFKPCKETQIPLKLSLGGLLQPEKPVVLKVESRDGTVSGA

Experiment [8] has the same target. Put plainly: qHTS Assay for Activators of Cytochrome P450 3A4 (AID 885; active means well fitted curve in the direction sought with a large enough effect; an effect the other way counts as inactive or inconclusive; further: nearly all actives have a fitted effect of over 65% in size). Put shortly: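 20nM CYP3A4 + 25uM Luciferin-PPXE (=KM), 200mM KPO4; cpd 10 min RT; NADPH regen, 60 min RT; stop w/ detection buffer, 20 min; luminescence. Normalized to 57 uM ketoconazole.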
Experiment [9] can be described thus: qHTS Assay for Identification of Small Molecule Antagonists for NFkB Signaling Pathway (AID 895; active means well fitted inhibition curve with a large enough effect in the signal ratio, with a control signal flat, not every such curve was filed as active; the % refers to the signal ratio; further: potency means the concentration at half of the fitted maximal effect). The gist of the method: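 ME-180 NFkB-bla cells (beta-lactamase under NFkB response element), plated overnight, treated with compound then 10 pM TNF alpha (about EC50) for 5 hrs at 37 C. LiveBLAzer FRET read at 460/530 nm emission, 405 nm excitation.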
Experiment [10] concerns the target Alpha-galactosidase (Coffea arabica) (UniProt Q42656). Put plainly: Counterscreen for Glucocerebrosidase Inhibitors: qHTS Assay for Coffee Bean alpha-Galactosidase at pH 4.5 (AID 957; active means well fitted curve in the direction sought with a large enough effect; an effect the other way counts as inactive or inconclusive; further: series mostly up to about 77 µM). The gist of the method:
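Green coffee bean enzyme (2 nM final) was incubated with compounds (0.7 nM to 77 uM) and 4-methylumbelliferyl alpha-D-galactopyranoside (80 uM final) in 50 mM citric acid, 0.005% Tween-20, pH 4.5, 20 min at room temperature; AC50 from Hill fits.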
In general terms: The purpose of a counterscreen is to sort out artefacts and off-target activity.

The target is the same in experiment [11]. Put plainly: Counterscreen for Glucocerebrosidase Inhibitors: qHTS Assay for Coffee Bean alpha-Galactosidase at pH 5.9 (AID 998; active means well fitted curve in the direction sought with a large enough effect; an effect the other way counts as inactive or inconclusive). The gist of the method:
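Green coffee bean enzyme (2 nM) with 4-methylumbelliferyl alpha-D-galactopyranoside (80 uM) in 50 mM citric acid, 0.005% Tween-20, pH 5.9, 20 min at room temperature; compounds 0.7 nM–77 uM. Stopped at pH 10, fluorescence Ex365/Em440; Hill-fit AC50.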

The target of experiment [12] is Flap endonuclease 1 (Homo sapiens) (UniProt P39748). Put plainly: qHTS Validation Assay for the Inhibitors of Human Flap endonuclease 1 (FEN1) (AID 488816; active means well fitted curve in the direction sought with a large enough effect; an effect the other way counts as inactive or inconclusive). Put shortly: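 Human FEN1 (10 nM) preincubated 15 min at room temperature with compounds, then flap DNA substrate added at 50 nM final. Fluorescence read at 0 and 15 min; concentration-response fitted with four-parameter Hill equation.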

Experiment [13] has as its target M-phase phosphoprotein 8 (Homo sapiens) (UniProt Q99549). Put plainly: qHTS Validation Assay for Inhibitors for MPP8 Chromodomain Interactions with Methylated Histone Tails (AID 488949; active means well fitted curve in the direction sought with a large enough effect; an effect the other way counts as inactive or inconclusive;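 further: AlphaScreen signal from MPP8 chromodomain bound to biotinylated H3K9me3 peptide; top concentration of the series differs between compounds; nearly all actives have a fitted effect of over 55% in size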). The gist of the method: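 AlphaScreen read-out: streptavidin donor and nickel chelate acceptor beads (final 10 ug/mL), 30 min in the dark at RT. Complex of 50 nM MPP8 and 50 nM b-H3(1-18)K9me3 peptide had been exposed to compounds for 30 min beforehand.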

For experiment [14], the target named is Chromobox protein homolog 1 (Homo sapiens) (UniProt P83916). Put plainly: qHTS Validation Assay for Inhibitors of HP1-beta Chromodomain Interactions with Methylated Histone Tails (AID 488953; active means well fitted curve in the direction sought with a large enough effect; an effect the other way counts as inactive or inconclusive;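 further: loss of AlphaScreen luminescence from HP1-beta binding biotinylated H3K9me3 peptide; series mostly up to about 110 µM; nearly all actives have a fitted effect of over 50% in size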). Put shortly:
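HP1-beta (50 nM) was preincubated 30 min at room temperature with biotinylated H3(1-18)K9me3 peptide (50 nM) in PBS pH 7.4, 0.01% Tween-20, then with compounds 30 min. AlphaScreen signal was read after streptavidin donor/nickel chelate acceptor beads (10 ug/mL final).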

A short description of experiment [15]: Validation screen for small molecules that induce genotoxicity in human embryonic kidney (HEK293T) cells expressing luciferase-tagged ELG1 (AID 493106; active means well fitted curve in the direction sought with a large enough effect; an effect the other way counts as inactive or inconclusive). Put shortly:
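HEK293T cells expressing luciferase-tagged ELG1 were exposed to compound or DMSO vehicle for 16 hr at 37 °C, 5% CO2. Genotoxic stress raises ELG1 levels, so increased luciferase signal after ONE-Glo addition and 30 min at room temperature marks hits.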

For experiment [16], the target named is ATPase family AAA domain-containing protein 5 (Homo sapiens) (UniProt Q96QE3). Put plainly: Validation screen for small molecules that inhibit ELG1-dependent DNA repair in human embryonic kidney (HEK293T) cells expressing luciferase-tagged ELG1 (AID 493107; active means well fitted curve in the direction sought with a large enough effect; an effect the other way counts as inactive or inconclusive; further: potency means the concentration at half of the fitted maximal effect; nearly all actives have a fitted effect of over 70% in size). The gist of the method:
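HEK293T cells expressing luciferase-tagged ELG1 were co-treated with 5-fluorouridine and compound or DMSO for 16 hr at 37 °C, 5% CO2. Luciferase activity was then read with ONE-Glo after 30 min at room temperature; suppressed signal indicates blocked ELG1 function.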

Experiment [17] has as its target Ubiquitin carboxyl-terminal hydrolase 1 (Homo sapiens) (UniProt O94782). Put plainly: Inhibitors of USP1/UAF1: Pilot qHTS (AID 504865; active means well fitted curve in the direction sought with a large enough effect; an effect the other way counts as inactive or inconclusive; further: potency means the concentration at half of the fitted maximal effect; nearly all actives have a fitted effect of over 35% in size). The gist of the method: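 1nM USP1/UAF1 + cpd, 15 min RT; start w/ Ub-Rho 150nM final; kinetic FL 480/540 nm, 6 reads q60 s. Buffer 50mM HEPES pH 7.8, 0.5mM EDTA, 1mM TCEP, 0.01% Tween-20, 0.1 mg/ml BSA.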
Experiment [18] can be described thus: qHTS for Inhibitors of ATXN expression: Validation (AID 588378; active means well fitted curve in the direction sought with a large enough effect; an effect the other way counts as inactive or inconclusive; further: potency means the concentration at half of the fitted maximal effect; nearly all actives have a fitted effect of over 75% in size). Put shortly:
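Cells: HEK293-ATXN2-FFLuc, phenol-red free DMEM, 2 h attachment. Compound pin-transfer, 24 h, 37 degrees C, 5% CO2. CellTiter-Fluor 30 min, Ex405/Em525; Bright-Glo 5 min, luminescence 2 s exposure.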

A number with no mark means an inactive call. Records with an inconclusive call do not appear. Calls of active or inactive are those of the source. Unless noted, the call rests on the fitted dose curve.

Sequence of M-phase phosphoprotein 8 (Homo sapiens) (Q99549 whole entry, looked up): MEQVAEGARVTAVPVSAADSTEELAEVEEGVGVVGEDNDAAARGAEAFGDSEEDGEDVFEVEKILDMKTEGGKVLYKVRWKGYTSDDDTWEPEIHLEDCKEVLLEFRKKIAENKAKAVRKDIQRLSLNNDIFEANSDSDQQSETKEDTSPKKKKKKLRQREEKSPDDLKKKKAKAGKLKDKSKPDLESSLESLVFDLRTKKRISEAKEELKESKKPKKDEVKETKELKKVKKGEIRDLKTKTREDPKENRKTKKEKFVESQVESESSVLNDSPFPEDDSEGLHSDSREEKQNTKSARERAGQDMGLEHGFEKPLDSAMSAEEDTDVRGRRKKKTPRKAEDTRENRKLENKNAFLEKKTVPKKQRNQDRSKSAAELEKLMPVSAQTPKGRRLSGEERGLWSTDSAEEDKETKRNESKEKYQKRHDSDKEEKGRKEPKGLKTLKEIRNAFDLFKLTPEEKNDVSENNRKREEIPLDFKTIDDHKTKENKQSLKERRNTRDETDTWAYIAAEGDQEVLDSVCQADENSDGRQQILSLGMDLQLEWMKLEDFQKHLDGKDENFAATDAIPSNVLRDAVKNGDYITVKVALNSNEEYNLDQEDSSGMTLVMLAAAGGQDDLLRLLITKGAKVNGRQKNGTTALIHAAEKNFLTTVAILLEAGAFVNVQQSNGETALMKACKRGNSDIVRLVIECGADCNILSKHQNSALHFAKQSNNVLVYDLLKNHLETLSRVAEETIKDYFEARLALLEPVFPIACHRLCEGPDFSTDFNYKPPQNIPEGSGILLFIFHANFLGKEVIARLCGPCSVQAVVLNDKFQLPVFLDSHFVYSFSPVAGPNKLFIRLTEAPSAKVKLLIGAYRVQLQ
Sequence of Alpha-galactosidase (Coffea arabica) (Q42656 whole entry, looked up): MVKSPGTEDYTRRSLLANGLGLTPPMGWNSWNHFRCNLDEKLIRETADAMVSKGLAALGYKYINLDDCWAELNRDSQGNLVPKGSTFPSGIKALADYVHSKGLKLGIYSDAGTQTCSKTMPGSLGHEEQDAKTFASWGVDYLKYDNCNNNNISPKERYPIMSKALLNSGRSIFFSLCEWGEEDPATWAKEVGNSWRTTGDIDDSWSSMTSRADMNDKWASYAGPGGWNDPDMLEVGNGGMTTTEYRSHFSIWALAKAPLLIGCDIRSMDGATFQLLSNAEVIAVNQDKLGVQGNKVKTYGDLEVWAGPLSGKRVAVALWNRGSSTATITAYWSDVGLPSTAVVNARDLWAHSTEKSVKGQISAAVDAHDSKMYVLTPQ
Sequence of ATPase family AAA domain-containing protein 5 (Homo sapiens) (Q96QE3 whole entry, looked up, the tested form may be a part): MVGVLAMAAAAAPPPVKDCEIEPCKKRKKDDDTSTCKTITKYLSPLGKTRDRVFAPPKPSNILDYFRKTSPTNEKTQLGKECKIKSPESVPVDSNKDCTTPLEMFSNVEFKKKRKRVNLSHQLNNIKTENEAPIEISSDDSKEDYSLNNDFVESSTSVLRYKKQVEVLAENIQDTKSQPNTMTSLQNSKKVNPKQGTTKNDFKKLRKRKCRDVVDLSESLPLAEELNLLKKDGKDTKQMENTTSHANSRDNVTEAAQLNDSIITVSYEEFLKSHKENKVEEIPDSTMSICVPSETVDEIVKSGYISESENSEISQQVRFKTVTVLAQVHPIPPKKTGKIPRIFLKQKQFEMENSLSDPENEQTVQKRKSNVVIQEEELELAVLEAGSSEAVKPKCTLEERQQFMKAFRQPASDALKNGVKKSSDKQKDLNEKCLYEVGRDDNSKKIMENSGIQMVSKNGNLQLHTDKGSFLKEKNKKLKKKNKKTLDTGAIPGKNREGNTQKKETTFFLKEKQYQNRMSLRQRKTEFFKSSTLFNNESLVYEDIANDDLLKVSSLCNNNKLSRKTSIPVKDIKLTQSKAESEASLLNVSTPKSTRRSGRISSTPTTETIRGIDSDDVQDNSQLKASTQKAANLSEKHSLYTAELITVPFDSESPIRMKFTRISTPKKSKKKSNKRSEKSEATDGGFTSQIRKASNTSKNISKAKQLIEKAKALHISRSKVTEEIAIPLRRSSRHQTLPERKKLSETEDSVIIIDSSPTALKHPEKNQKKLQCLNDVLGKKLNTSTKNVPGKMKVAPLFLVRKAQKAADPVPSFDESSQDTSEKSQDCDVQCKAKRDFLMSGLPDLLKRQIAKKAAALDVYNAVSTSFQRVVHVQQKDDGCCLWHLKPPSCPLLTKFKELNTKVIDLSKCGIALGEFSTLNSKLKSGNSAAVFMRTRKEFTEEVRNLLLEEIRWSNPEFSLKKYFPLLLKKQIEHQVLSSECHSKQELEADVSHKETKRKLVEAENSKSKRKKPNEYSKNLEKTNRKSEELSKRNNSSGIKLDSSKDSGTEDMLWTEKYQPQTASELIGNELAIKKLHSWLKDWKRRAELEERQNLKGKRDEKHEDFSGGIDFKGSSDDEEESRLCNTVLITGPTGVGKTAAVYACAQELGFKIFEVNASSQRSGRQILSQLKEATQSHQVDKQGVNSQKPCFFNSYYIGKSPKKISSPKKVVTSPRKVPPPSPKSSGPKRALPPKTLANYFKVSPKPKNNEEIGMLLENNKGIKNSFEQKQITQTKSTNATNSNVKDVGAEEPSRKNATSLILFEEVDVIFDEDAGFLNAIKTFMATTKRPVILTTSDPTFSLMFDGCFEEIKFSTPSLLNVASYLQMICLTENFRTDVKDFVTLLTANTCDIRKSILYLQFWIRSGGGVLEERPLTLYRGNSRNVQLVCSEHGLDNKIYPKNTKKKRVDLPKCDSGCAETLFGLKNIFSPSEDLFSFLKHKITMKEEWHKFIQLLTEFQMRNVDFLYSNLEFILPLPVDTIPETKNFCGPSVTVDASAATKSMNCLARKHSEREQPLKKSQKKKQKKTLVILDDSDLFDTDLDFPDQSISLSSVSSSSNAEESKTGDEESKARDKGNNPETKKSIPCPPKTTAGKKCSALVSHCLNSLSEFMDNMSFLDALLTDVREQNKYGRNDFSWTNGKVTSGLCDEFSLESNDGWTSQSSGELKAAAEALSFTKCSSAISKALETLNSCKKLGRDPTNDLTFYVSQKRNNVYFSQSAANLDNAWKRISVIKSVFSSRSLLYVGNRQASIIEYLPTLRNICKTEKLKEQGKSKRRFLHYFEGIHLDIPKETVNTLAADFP
Sequence of Ubiquitin carboxyl-terminal hydrolase 1 (Homo sapiens) (O94782 whole entry, looked up): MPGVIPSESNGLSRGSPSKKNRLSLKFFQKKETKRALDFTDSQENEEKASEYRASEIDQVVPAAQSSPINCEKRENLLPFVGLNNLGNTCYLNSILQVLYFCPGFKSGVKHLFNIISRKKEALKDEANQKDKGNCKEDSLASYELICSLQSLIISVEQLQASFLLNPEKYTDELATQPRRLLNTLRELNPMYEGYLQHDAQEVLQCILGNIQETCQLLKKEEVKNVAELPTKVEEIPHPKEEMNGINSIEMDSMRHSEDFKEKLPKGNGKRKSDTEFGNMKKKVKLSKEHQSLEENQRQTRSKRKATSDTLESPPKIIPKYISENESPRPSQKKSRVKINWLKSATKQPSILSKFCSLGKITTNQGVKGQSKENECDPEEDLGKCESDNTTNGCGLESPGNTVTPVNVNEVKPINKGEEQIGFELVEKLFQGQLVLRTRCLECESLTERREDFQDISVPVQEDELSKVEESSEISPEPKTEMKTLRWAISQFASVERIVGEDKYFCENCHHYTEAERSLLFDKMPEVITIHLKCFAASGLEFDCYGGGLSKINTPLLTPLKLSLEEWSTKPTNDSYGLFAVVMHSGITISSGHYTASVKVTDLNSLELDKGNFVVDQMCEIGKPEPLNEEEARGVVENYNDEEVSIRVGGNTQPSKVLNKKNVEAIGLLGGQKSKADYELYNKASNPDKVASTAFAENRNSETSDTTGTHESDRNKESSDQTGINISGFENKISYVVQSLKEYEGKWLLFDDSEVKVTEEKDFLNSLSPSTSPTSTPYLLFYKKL

For the compound `NCC(O)c1ccc(O)c(O)c1` (stereo unspecified), the Potency entry in experiment [1], in experiment [3], in [4], in experiment [5] and in experiment [6] was “inactive” throughout. In addition, in experiment [2], the compound was called inactive.
Take `C=CCN1CCc2c(cc(O)c(O)c2Cl)C(c2ccccc2)C1` (stereo unspecified): the Potency entry in experiment [1], in experiment [3], in experiment [4], in experiment [5] and in experiment [6] was “inactive” each time. Moreover, in [2], the compound was called inactive.
For the compound `Brc1c(Br)c(Br)c2n[nH]nc2c1Br`, the Potency in experiment [7] was 3.16 µM (active); in experiment [9], 5.01 µM (active); in [16], 25.9 µM (active); in experiment [17] it was 56.2 µM (active); in [18], 28.2 µM (active). Moreover, the Potency result in [8], in experiment [1], in [12], in experiment [13], in experiment [14] and in experiment [3] was “inactive” each time. Besides, the Potency result in [4], in [5] and in [6] was “inactive” in each case. Also, the outcome in [10], in experiment [11], in [15] and in experiment [2] was inactive.
With `Oc1ccc(C2CNCc3sccc32)cc1O` (stereo unspecified), the Potency entry in [1], in experiment [3], in experiment [4], in experiment [5] and in experiment [6] was “inactive” throughout. Moreover, the call in [2] was inactive.
In the case of `C=CCN1CCc2cc(O)c(O)cc2C(c2ccccc2)C1` (stereo unspecified), the Potency entry in experiment [1], in [3], in [4], in experiment [5] and in experiment [6] was “inactive” throughout. Moreover, the result in [2] was inactive.
Take `COC(=O)C(C)(N)Cc1ccc(O)cc1` (stereo unspecified): the Potency result in [1], in [3], in [4], in experiment [5] and in experiment [6] was “inactive” throughout. Besides, in experiment [2], the compound was called inactive.
In the case of `CN1C2CCC1CC(OC(=O)c1c[nH]c3ccccc13)C2` (stereo unspecified), the Potency result in [1], in [3], in experiment [4], in experiment [5] and in experiment [6] was “inactive” throughout. For the same compound, in experiment [2], the result was inactive.
For `CNCCC(Oc1ccccc1C)c1ccccc1` (stereo unspecified), the Potency entry in experiment [1], in experiment [3], in experiment [4], in experiment [5] and in experiment [6] was “inactive” throughout. Moreover, the call in experiment [2] was inactive.
Turning to `Cc1ccc(C(=O)O[C@H](C(=O)O)[C@@H](OC(=O)c2ccc(C)cc2)C(=O)O)cc1` (tested in a mixture with another compound), the Potency result in [1], in experiment [3], in experiment [4], in [5] and in [6] was “inactive” in each case. In experiment [2], the outcome was inactive.
Take `CC1CCN=C(N)S1` (stereo unspecified): the Potency entry in [1], in experiment [3], in experiment [4], in experiment [5] and in experiment [6] was “inactive” each time. Also, the call in [2] was inactive.
Consider `NC(N)=N[C@@H](CCC(=O)O)C(=O)O`, for which the Potency entry in experiment [1], in experiment [3], in experiment [4], in [5] and in experiment [6] was “inactive” in each case. Moreover, the compound was classed as inactive in experiment [2].
On to `CSC(N)=NCCC[C@H](N)C(=O)O`, for which the Potency entry in experiment [1], in experiment [3], in experiment [4], in [5] and in experiment [6] was “inactive” in each case. The result in [2] was inactive.
For the compound `O=C(O)CCCC[C@@H]1CCSS1`, the Potency entry in experiment [1], in experiment [3], in experiment [4], in [5] and in [6] was “inactive” in each case. In addition, the outcome in experiment [2] was inactive.
On to `COC(=O)C(N)Cc1ccc(Cl)cc1` (stereo unspecified), for which the Potency result in [1], in experiment [3], in experiment [4], in [5] and in [6] was “inactive” throughout. Moreover, the compound was classed as inactive in experiment [2].
